Compound activity (PubChem BioAssay)
TRHR agonist – activates the human TRH receptor. P34981. TRHR cells, calcium flux fluo-8, FDSS agonist mode. activation, % at 2 µM. 360,000 tested, 0.18% active. AID 493084; in the data active means activation above about 30%; further: 0% is about no effect
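TRHR-expressing cells, plated overnight in medium with 10% serum, were loaded with fluo-8 calcium dye at room temperature. After a 10 s baseline, library compound was pin-added and calcium release was recorded kinetically (ex 480/em 530) as agonist response.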
TRPML1 inh – blocks the human TRPML1 channel. 390,000 tested, 0.02% active. Q9GZU1. TRPML1-inducible cells, Ca2+ dye fluorescence, FDSS; hits give low values; inhibition of EC80 agonist-evoked calcium signal. activity change, negative = inhibition, % (no concentration beside the values). AID 624415; in the data active means activity change below about -50%; inconclusive means between about -30% and that limit;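 further: stimulus is agonist 54-4 at its EC80 concentration; on the % scale 0 is the no-effect control and ±100 the full control effect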
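Tet-induced TRPML1-DL cells loaded with Ca8 no-wash calcium dye were read kinetically on FDSS. Compound addition was followed by EC80 agonist 54-4 (4 uM final); inhibition was read over 110 s.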
TRHR enhancer – allosteric enhancers of human TRH receptor; P34981; TRHR cells, fluo-8 calcium fluorescence, EC20 TRH enhancement; enhancement, % at 2 µM; 360,000 tested, 0.66% active; AID 493056; in the data active means enhancement above about 30%; further: 0% is about no effect
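Enhancer read-out: after compound pinning and an initial kinetic agonist-mode read, an EC20 of TRH (10 nM final) was injected and fluo-8 calcium signal (Ex 480/Em 530) followed at 1 s/cycle for 100 cycles in TRHR-expressing cells.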
TRPV1 potentiator – human TRPV1 potentiation. Q8NER1. TRPV1-expressing cells, Fluo-8 calcium influx, capsaicin EC20 potentiation. potentiation, % at 8.33 µM. 320,000 tested, 0.02% active. AID 540277; in the data active means potentiation above about 80%; inconclusive means between about 30% and that limit; further: 0% is about no effect
Target sequence (Q8NER1 whole entry, looked up): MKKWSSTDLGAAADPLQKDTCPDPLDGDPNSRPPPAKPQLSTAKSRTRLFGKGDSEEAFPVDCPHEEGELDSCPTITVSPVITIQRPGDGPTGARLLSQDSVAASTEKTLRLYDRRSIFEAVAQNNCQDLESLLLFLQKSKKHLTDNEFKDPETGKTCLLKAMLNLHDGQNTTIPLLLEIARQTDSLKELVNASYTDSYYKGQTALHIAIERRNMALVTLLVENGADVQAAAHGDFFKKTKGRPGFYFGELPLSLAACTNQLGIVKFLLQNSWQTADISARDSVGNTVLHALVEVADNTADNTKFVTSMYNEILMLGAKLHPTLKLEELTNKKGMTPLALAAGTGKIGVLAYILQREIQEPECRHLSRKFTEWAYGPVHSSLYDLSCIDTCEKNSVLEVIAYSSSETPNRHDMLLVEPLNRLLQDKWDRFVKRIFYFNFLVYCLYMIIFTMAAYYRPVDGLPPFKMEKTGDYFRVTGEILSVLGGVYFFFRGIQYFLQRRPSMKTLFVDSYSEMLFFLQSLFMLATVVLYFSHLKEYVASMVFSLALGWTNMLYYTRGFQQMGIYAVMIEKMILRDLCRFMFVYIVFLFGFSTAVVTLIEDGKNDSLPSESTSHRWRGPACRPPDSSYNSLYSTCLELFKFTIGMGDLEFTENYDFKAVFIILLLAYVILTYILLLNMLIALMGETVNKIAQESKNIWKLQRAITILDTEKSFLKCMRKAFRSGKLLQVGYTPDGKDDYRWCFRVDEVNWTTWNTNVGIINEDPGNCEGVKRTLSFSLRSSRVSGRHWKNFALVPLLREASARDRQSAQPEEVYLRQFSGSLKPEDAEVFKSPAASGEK
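TRPV1-expressing cells were cultured overnight at 35.5C and loaded with Fluo-8 calcium dye for 40 to 90 min at room temperature. After a 10 s baseline, compound was added and calcium influx was read kinetically for 3 min (ex 480/em 520 nm).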
TRPV1 ag – human TRPV1 agonism; Q8NER1; TRPV1-expressing cells, Fluo-8 calcium influx, agonist mode; activation, % at 8.33 µM; 320,000 tested, 0.19% active; AID 540275; in the data active means activation above about 80%; inconclusive means between about 30% and that limit; further: 0% is about no effect
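Fluo-8 calcium influx in TRPV1-expressing cells, kinetic read (ex 480/em 520 nm). Compound added and read 3 min for agonist activity, followed by capsaicin at EC20 final and 2 min further read for enhancement.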
TRPML1 ag – activates the human TRPML1 channel. Q9GZU1. TRPML1-expressing cells, Ca2+ dye fluorescence, FDSS. activation, % (test concentration not listed). 410,000 tested, 0.12% active. AID 624414; in the data active means activation above about 50%; inconclusive means mostly about 30% to 49%; further: 0% is about no effect
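Calcium fluorescence on an FDSS kinetic reader gave the read-out. Tet-induced TRPML1-DL cells were plated overnight, dye-loaded (Ca8 with quencher, 45-90 min, room temperature, dark), then read 110 s after compound addition, and again 110 s after 4uM final 54-4 (EC80).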
* hit, by the source's call; u = inconclusive; x = not tested or not shown. Rows were chosen to be rich in hits. Some 0.99% of all compounds tested hit in one or more screens of this group.

SMILES	TRHR agonist	TRPML1 inh	TRHR enhancer	TRPV1 potentiator	TRPV1 ag	TRPML1 ag
Cc1ccc(NC(=O)CSc2nccn2Cc2ccco2)cc1Cl	-0.6	4.8	34.9*	x	x	1.4
O=C(CCOc1ccccc1)NO	x	x	x	x	x	-0.2
Cc1ccc(-c2c(C(=O)N/N=C/c3ccc(OC(C)C)cc3)nnn2-c2nonc2N)cc1	3.6	5.4	32.7*	15.6	-2.9	1.4
C1=C(c2ccc(-c3ccccc3)cc2)Nc2ncnn2C1c1ccco1 (stereo not given)	30.3*	2.5	12.6	24.0	12.3	69.2*
O=C(CCNC(=O)c1ccc([N+](=O)[O-])cc1)NCCC1=CCCCC1	-0.3	5.0	-0.2	-0.1	0.9	0.1
CCOc1ccc(S(=O)(=O)N2CCCC2)cc1	-0.3	-11.8	-1.2	-24.7	1.2	0.9
Cc1ccc(C(=O)NCCc2nnc3ccc(SCC(=O)N4CCCCC4)nn23)cc1	0.3	-14.8	33.0*	-15.2	13.5	-0.3
CCN(CC)c1ccc(C=C2C(=O)OC(c3ccccc3)OC2=O)cc1 (stereo not given)	-0.1	-5.6	5.9	3.3	-2.5	0.0
O=C(CSc1nnc(-c2ccncc2)o1)NC1C2CC3CC(C2)CC1C3 (stereo not given)	-0.3	-3.8	30.5*	12.9	0.0	-0.1
CC(C)c1ccc(/C=C/C(=O)NCCCc2ccccc2)cc1	0.8	9.6	-0.8	-8.3	u	2.6
N/C(=N\OC(=O)c1ccncc1)c1cccc([N+](=O)[O-])c1	-0.5	10.2	32.2*	20.8	6.5	-0.1
O=C(N1CCOCC1)C12CC3CC(C1)CC(C(=O)N1CCOCC1)(C3)C2	2.7	11.9	-2.9	5.9	2.9	3.5
COc1cc(/C=C/C(=O)/C=C(O)/C=C/c2ccc(O)c(OC)c2)ccc1O	57.9*	1.9	-8.2	5.1	u	u
O=C(c1ccc2c(c1)CCN2S(=O)(=O)c1ccccc1)N1CCN(c2ccccc2)CC1	0.3	2.3	33.2*	-4.4	-0.8	-0.8
COc1cc2nc(N3CCCN(C)CC3)nc(NC3CCOCC3)c2cc1OC	x	x	x	x	x	0.6
Cc1nn(C)c(C(=O)NNC(=S)NCc2ccccc2)c1Cl	-0.4	-0.5	39.1*	16.0	-2.1	0.4
Cc1cc(C)nc(/N=C(\N)Nc2ccc(F)c([N+](=O)[O-])c2)n1	x	-13.2	x	x	x	74.6*
CC12CCC(=O)N1C(C(=O)Nc1ccc(F)c(Cl)c1)CS2 (stereo not given)	0.0	15.2	35.1*	-17.9	3.7	0.6
O=C(Nc1ccc(C(F)(F)F)cc1)c1ccccc1	0.0	32.3	-3.7	13.7	81.7*	-0.7
COc1cccc(CNC(=O)CCn2ccc3cc(S(=O)(=O)N4CCCC4)ccc32)c1	-0.3	14.7	-7.5	9.7	89.2*	-0.7
Cc1ccc(S(=O)(=O)N2CCN(c3nc(-c4ccc(CN5CCNCC5)s4)nc4ccccc34)CC2)cc1	x	x	x	x	x	-0.6
COc1cc2oc(=O)ccc2cc1[C@H](O)[C@@H](O)C(C)(C)O	0.3	-15.5	38.7*	1.1	-3.0	-0.1
CCOC(=O)/C(=C\C=C1/Sc2cc(OCC)c(OCC)cc2N1CC)C(C)=O	159.5*	8.6	19.3	-14.3	u	88.9*
O=C(Nc1ccc(Cl)cc1)c1ccc2snnc2c1	1.3	-4.3	-0.6	-15.2	87.6*	-0.6
Cc1cc(O)cc2c1O[C@](C)(CCC(=O)O)CC2	x	x	x	x	x	-0.2
SMILES	TRHR agonist	TRPML1 inh	TRHR enhancer	TRPV1 potentiator	TRPV1 ag	TRPML1 ag
Cc1[nH]n(-c2ccccc2)c(=O)c1C=NC1CCCCCC1	0.2	-16.5	0.4	5.8	17.4	0.4
Cc1ccc(NC(=O)N2C3CCCC2CC(NC(=O)C2CC2)C3)cc1 (stereo not given)	-0.4	14.1	30.1*	4.7	0.4	0.4
Cc1c2ccccc2cc[n+]1C	x	x	x	x	x	-0.2
CC(C)Cc1ccc(C(=O)Nc2ccc(Cc3ccncc3)cc2)o1	-0.2	1.3	38.1*	-2.9	u	-0.9
CCOc1ccccc1C(=O)Nc1ccc(NC(=O)c2ccccc2)cc1	1.2	-3.2	33.5*	0.0	-1.8	-1.4
Cc1ccc(C)c(NC(=O)CCn2nc(C)c3c(C)n(-c4ccccc4)nc3c2=O)c1	-0.4	-53.9*	7.5	x	x	-0.9
COc1ccc(NC(=O)C2CCCN(S(=O)(=O)c3ccccc3)C2)c(OC)c1 (stereo not given)	-1.1	5.0	32.7*	5.9	-0.2	0.8
CC(C)NS(=O)(=O)c1ccc2[nH]c3nc(SCC(=O)Nc4ccc(F)c(F)c4)nnc3c2c1	x	x	x	x	x	0.5
Fc1ccc(C2=CC(c3ccc(Br)o3)n3ncnc3N2)cc1 (stereo not given)	3.6	7.6	-1.5	-15.2	u	u
C(=Nc1cnc2ccccc2c1)c1ccncc1	x	x	x	x	x	-0.6
Cc1cc(C=Nc2ccc(/C=C/c3ccnc4ccccc34)cc2)ccc1N(C)C	x	x	x	x	x	8.8
COc1ccc(/C=C2\Oc3cc(OC(=O)N4CCOCC4)ccc3C2=O)cc1	0.1	-9.6	0.3	10.3	14.2	-0.7
COc1cc(N2CCCC2)c(OC)cc1/C=C1/NC(=S)NC1=O	70.5*	-20.1	6.2	-2.7	u	u
O=c1c(/C=C(\O)c2ccc(F)cc2)nc2ccccc2n1-c1ccccc1	75.9*	-2.5	-8.4	-26.1	u	10.0
CC(C)(C)n1ncc2c(=O)n(Cc3cccc(-c4cccs4)c3)cnc21	x	23.1	x	x	x	0.6
CCCCN(C(=O)C1CC(=O)N(Cc2ccc(C)cc2)C1)c1c(N)n(CCCC)c(=O)[nH]c1=O (stereo not given)	0.2	29.4	-0.2	8.4	-2.8	0.6
CCN(CC)S(=O)(=O)c1ccc(S(=O)(=O)N2CCCC2)cc1	-0.4	-4.8	38.4*	3.9	-0.6	0.6
O=c1c2ccccc2sn1-c1ccc(Cl)c(S(=O)(=O)N2CCOCC2)c1	x	x	x	x	x	1.8
O=c1cc(N2CCCCC2)c(-c2ccccc2)nn1Cc1ccccc1	0.0	-8.0	6.7	2.1	81.0*	2.7
CCOC(=O)c1c(NC(=O)CCCOc2ccccc2C)sc2c1CCC(C)C2 (stereo not given)	-0.3	3.9	33.4*	x	x	-0.1
COc1ccc(CCNC(=O)C2=C(C)C(=O)OC23CCCCC3)c(OC)c1OC	0.4	-2.4	31.3*	x	x	-0.6
COc1cccc(S(=O)(=O)N2CCN(S(=O)(=O)c3ccc4c(c3)OCCO4)CC2)c1	-2.3	x	-3.6	x	x	x
COc1cc(/C=c2\s/c(=C(/C#N)C(=O)N3CCCC3)n(-c3ccccc3)c2=O)ccc1O	71.5*	-15.5	11.2	-10.7	29.4	u
CCCCCCC[n+]1c(/C=C/c2ccc(N(C)C)cc2)sc2ccccc21	x	x	x	x	x	18.0
Cc1cccc(N2CCN(S(=O)(=O)c3c(C)[nH]c(C)c3C(=O)N3CCCCC3)CC2)c1C	1.0	-12.6	30.3*	2.5	9.5	-0.4
